Laboratory results from PubChem BioAssay (NCATS).
Inconclusive results are not listed. Active and inactive are the calls of the source. Unless noted, the call rests on the fitted dose curve; in most records, active means well fitted cell-killing curve with a large enough effect; inconclusive means small, poorly fitted or top-dose-only effect; inactive means flat fitted curve, though single readings scatter.

Tested on: not listed separately
Assay: Cell Viability - LYMP1-002 - Assay at 40 hr (AID 994);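 further: 0% = DMSO only and full inhibition = 92 µM tetraoctylammonium bromide; nearly all actives have a fitted effect of over 60% in size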
Settings: LYMP1-002 lymphoblastoid cell viability; series mostly up to 92.2 µM; viability change, negative = cytotoxic: at the top concentration
Summary of the method: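 Luminescent ATP signal served as the viability readout, with decreases taken as toxicity. Cells were treated with compounds across a concentration range for 40 hours at 37 C, and AC50 values came from standard Hill modeling.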

Structure (SMILES)	viability change, negative = cytotoxic	Potency
Brc1ccccc1	-2.49% (inactive)	–
CCOP(=S)(OCC)SCSC(C)(C)C	1.1% (inactive)	–
C=C(C)C#N	3.42% (inactive)	–
CCSC(=O)Cl	2.44% (inactive)	–
Cc1cccc([N+](=O)[O-])c1	-3.67% (inactive)	–
Nc1c(Cl)c(Cl)nc(C(=O)O)c1Cl	-7.78% (inactive)	–
CC(C)(C)OOC(C)(C)C	-3.4% (inactive)	–
C=C(C)C(=O)OCC1CO1 (stereo not drawn)	-0.106% (inactive)	–
Cc1ccc([N+](=O)[O-])cc1C	-7.82% (inactive)	–
O=[N+]([O-])c1ccc(Cl)c(Cl)c1	-2.16% (inactive)	–
C=CC(=C)C	-3.93% (inactive)	–
Cc1ccc2ccccc2c1	0.0718% (inactive)	–
Nc1ccccc1Cl	-2.12% (inactive)	–
Clc1ccc2ccccc2c1	-0.568% (inactive)	–
[O-][Br+2]([O-])O	–	inactive
Clc1nc(Cl)nc(Nc2ccccc2Cl)n1	-6.52% (inactive)	–
OCC1CO1 (stereo not drawn)	-6.77% (inactive)	–
C=CCOC(=O)c1ccccc1N	-1.94% (inactive)	–
C=CC(N)=O	–	inactive
CC(C)(c1ccccc1)c1ccc(O)cc1	-4.88% (inactive)	–

Structure (SMILES)	viability change, negative = cytotoxic	Potency
CCN(CC)c1ccccc1	-10.7% (inactive)	–
S=C=Nc1cccc2ccccc12	-12.7% (inactive)	–
N#CCCCl	–	inactive
O=NN(CCO)CCO	6.48% (inactive)	–
Cc1ccccc1N	–	inactive
C=CCOC(C)=O	-5.05% (inactive)	–
CCCC(=O)Cl	-12.3% (inactive)	–
NC(=S)Nc1ccccc1	–	inactive
O=C(Cl)/C=C/C(=O)Cl	-6.49% (inactive)	–
C=C(Cl)Cl	-0.204% (inactive)	–
ClCBr	-3.75% (inactive)	–
COc1ccc(C=O)cc1OC	-4.43% (inactive)	–
C=CC(=O)OCC	-4.79% (inactive)	–
c1nc[nH]n1	-1.46% (inactive)	–
c1ccc2c(c1)CCCC2	-2.29% (inactive)	–
CCCSC(=O)Cl	-4.59% (inactive)	–
Clc1cccc(C(Cl)(Cl)Cl)n1	-6.69% (inactive)	–
O=NN(c1ccccc1)c1ccccc1	-0.995% (inactive)	–
C1CCC2CCCCC2C1 (stereo not drawn)	-0.982% (inactive)	–
CC(O)CCl (stereo not drawn)	3.83% (inactive)	–

Tested on: not listed separately
Assay: qHTS Assay for Identification of Small Molecule Inducers of Hypoxia Response (AID 2120; active means well fitted curve in the direction sought with a large enough effect in the signal ratio, with a control signal flat, not every such curve was filed as active; the % refers to the signal ratio; further: 0% is about no effect)
Settings: hypoxia response reporter cells, beta-lactamase ratio readout; series mostly up to 104 µM; activation: at the top concentration
Summary of the method: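 ME-180 HRE-bla cells plated in Opti-MEM/0.5% dialyzed FBS, rested 4-5 h, then dosed with compound titrations by pin tool. After 17 h at 37 degrees C, CCF4 dye loaded 2.5 h at RT; 460/530 nm ratio gave %Activity and AC50.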

Structure (SMILES)	activation	outcome
Brc1ccccc1	-0.311% (inactive)	–
CCOP(=S)(OCC)SCSC(C)(C)C	0% (inactive)	–
C=C(C)C#N	-0.0046% (inactive)	–
CCSC(=O)Cl	-0.307% (inactive)	–
Cc1cccc([N+](=O)[O-])c1	-0.664% (inactive)	–
Nc1c(Cl)c(Cl)nc(C(=O)O)c1Cl	0.282% (inactive)	–
CC(C)(C)OOC(C)(C)C	0.273% (inactive)	–
C=C(C)C(=O)OCC1CO1 (stereo not drawn)	-0.564% (inactive)	–
Cc1ccc([N+](=O)[O-])cc1C	-0.0403% (inactive)	–
O=[N+]([O-])c1ccc(Cl)c(Cl)c1	0.6% (inactive)	–
C=CC(=C)C	0% (inactive)	–
Cc1ccc2ccccc2c1	-0.302% (inactive)	–
Nc1ccccc1Cl	-0.302% (inactive)	–
Clc1ccc2ccccc2c1	0.36% (inactive)	–
[O-][Br+2]([O-])O	–	inactive
Clc1nc(Cl)nc(Nc2ccccc2Cl)n1	-0.029% (inactive)	–
OCC1CO1 (stereo not drawn)	-0.321% (inactive)	–
C=CCOC(=O)c1ccccc1N	-0.0046% (inactive)	–
C=CC(N)=O	–	inactive
CC(C)(c1ccccc1)c1ccc(O)cc1	1.11% (inactive)	–

Structure (SMILES)	activation	outcome
CCN(CC)c1ccccc1	-0.302% (inactive)	–
S=C=Nc1cccc2ccccc12	1.31% (inactive)	–
N#CCCCl	–	inactive
O=NN(CCO)CCO	-0.302% (inactive)	–
Cc1ccccc1N	–	inactive
C=CCOC(C)=O	-0.282% (inactive)	–
CCCC(=O)Cl	-0.205% (inactive)	–
NC(=S)Nc1ccccc1	–	inactive
O=C(Cl)/C=C/C(=O)Cl	0.819% (inactive)	–
C=C(Cl)Cl	-0.297% (inactive)	–
ClCBr	-0.262% (inactive)	–
COc1ccc(C=O)cc1OC	2.17% (inactive)	–
C=CC(=O)OCC	0.342% (inactive)	–
c1nc[nH]n1	-0.302% (inactive)	–
c1ccc2c(c1)CCCC2	-1.17% (inactive)	–
CCCSC(=O)Cl	0.766% (inactive)	–
Clc1cccc(C(Cl)(Cl)Cl)n1	0.507% (inactive)	–
O=NN(c1ccccc1)c1ccccc1	0.524% (inactive)	–
C1CCC2CCCCC2C1 (stereo not drawn)	0.293% (inactive)	–
CC(O)CCl (stereo not drawn)	-0.595% (inactive)	–

Target: Estrogen receptor (Homo sapiens) (UniProt P03372)
Sequence (P03372 whole entry, looked up): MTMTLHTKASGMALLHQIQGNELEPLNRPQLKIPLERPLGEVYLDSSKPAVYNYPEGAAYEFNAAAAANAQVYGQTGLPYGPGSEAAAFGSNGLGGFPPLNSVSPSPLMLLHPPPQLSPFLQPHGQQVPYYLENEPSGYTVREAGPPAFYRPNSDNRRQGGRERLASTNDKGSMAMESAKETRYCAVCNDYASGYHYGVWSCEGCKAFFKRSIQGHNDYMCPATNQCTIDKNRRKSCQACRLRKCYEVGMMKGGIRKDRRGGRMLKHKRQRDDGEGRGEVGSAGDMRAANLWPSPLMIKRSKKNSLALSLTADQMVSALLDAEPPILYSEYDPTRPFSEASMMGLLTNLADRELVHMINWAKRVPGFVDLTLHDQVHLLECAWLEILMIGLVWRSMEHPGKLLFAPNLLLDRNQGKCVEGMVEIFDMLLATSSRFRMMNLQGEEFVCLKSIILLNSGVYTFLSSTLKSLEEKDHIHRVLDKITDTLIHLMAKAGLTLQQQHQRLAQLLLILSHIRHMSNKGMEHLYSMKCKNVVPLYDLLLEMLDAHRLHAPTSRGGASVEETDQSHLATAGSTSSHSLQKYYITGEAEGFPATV
Assay: qHTS assay for small molecule antagonists of estrogen receptor alpha signaling (AID 588513; active means well fitted curve in the direction sought with a large enough effect in the signal ratio, with a control signal flat, not every such curve was filed as active; the % refers to the signal ratio; further: on the % scale 0 is the no-effect control and ±100 the full control effect)
Settings: ER-alpha-UAS-bla HEK293, beta-lactamase ratio, antagonist mode; series mostly up to 76.9 µM; activity, negative = inhibition: at the top concentration
Summary of the method: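 Cells were plated at 5000/well and incubated 4 h at 37 C. Compounds were added as 1:2 dilution series, duplicates. 17-beta-estradiol (0.5nM final) was added for 18 h before CCF4 detection.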

Structure (SMILES)	Potency	activity, negative = inhibition
Brc1ccccc1	inactive	–
CCOP(=S)(OCC)SCSC(C)(C)C	inactive	–
C=C(C)C#N	inactive	–
CCSC(=O)Cl	–	10.7% (inactive)
Cc1cccc([N+](=O)[O-])c1	inactive	–
Nc1c(Cl)c(Cl)nc(C(=O)O)c1Cl	inactive	–
CC(C)(C)OOC(C)(C)C	–	2.08% (inactive)
C=C(C)C(=O)OCC1CO1 (stereo not drawn)	–	6.83% (inactive)
Cc1ccc([N+](=O)[O-])cc1C	inactive	–
O=[N+]([O-])c1ccc(Cl)c(Cl)c1	–	30.3% (inactive)
C=CC(=C)C	–	6.79% (inactive)
Cc1ccc2ccccc2c1	–	8.84% (inactive)
Nc1ccccc1Cl	–	5.69% (inactive)
Clc1ccc2ccccc2c1	–	20.3% (inactive)
[O-][Br+2]([O-])O	inactive	–
Clc1nc(Cl)nc(Nc2ccccc2Cl)n1	–	12.3% (inactive)
OCC1CO1 (stereo not drawn)	inactive	–
C=CCOC(=O)c1ccccc1N	–	1.96% (inactive)
C=CC(N)=O	inactive	–

Structure (SMILES)	Potency	activity, negative = inhibition
CC(C)(c1ccccc1)c1ccc(O)cc1	–	-37.9% (inactive)
CCN(CC)c1ccccc1	–	-7.92% (inactive)
S=C=Nc1cccc2ccccc12	–	-3.03% (inactive)
O=NN(CCO)CCO	–	15.3% (inactive)
C=CCOC(C)=O	–	28.3% (inactive)
CCCC(=O)Cl	–	31.3% (inactive)
NC(=S)Nc1ccccc1	inactive	–
O=C(Cl)/C=C/C(=O)Cl	–	12.9% (inactive)
C=C(Cl)Cl	–	15.2% (inactive)
ClCBr	–	-9.48% (inactive)
COc1ccc(C=O)cc1OC	inactive	–
C=CC(=O)OCC	–	-2.91% (inactive)
c1nc[nH]n1	–	29.3% (inactive)
c1ccc2c(c1)CCCC2	–	32.2% (inactive)
CCCSC(=O)Cl	–	15.4% (inactive)
Clc1cccc(C(Cl)(Cl)Cl)n1	–	10.2% (inactive)
O=NN(c1ccccc1)c1ccccc1	inactive	–
C1CCC2CCCCC2C1 (stereo not drawn)	–	9.8% (inactive)
CC(O)CCl (stereo not drawn)	inactive	–
